{
  "source": "PubChem BioAssay",
  "note": "Unmarked numbers belong to inactive results. Active and inactive are the calls of the source.",
  "data": [
    {"molecular_target": "Homeobox protein Hox-A13 (Mus musculus) (UniProt Q62424)", "sequence (Q62424 whole entry, looked up)": "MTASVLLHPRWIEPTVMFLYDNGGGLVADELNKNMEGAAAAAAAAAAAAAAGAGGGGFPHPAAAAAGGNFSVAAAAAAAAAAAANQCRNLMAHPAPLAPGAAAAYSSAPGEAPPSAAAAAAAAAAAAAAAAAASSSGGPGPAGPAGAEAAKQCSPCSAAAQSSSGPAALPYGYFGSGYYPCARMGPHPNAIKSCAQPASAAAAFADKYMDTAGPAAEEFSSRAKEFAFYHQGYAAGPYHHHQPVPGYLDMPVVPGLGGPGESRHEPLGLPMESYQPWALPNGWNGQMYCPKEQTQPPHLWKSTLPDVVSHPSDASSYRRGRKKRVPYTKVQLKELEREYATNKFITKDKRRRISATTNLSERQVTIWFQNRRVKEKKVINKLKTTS", "test": "inhibitors of HoxA13-DNA binding, primary screen, biochemical, fluorescence polarization, labeled oligonucleotide (AID 1185)", "conditions": "15 min, higher = more signal, called active from +8 up or from −8 down", "values": [
      {"smiles": "CCCC[C@@H]1C[C@H]1[C@@H](NC(=O)c1ccco1)c1ccc(-c2ccccc2)cc1", "z-score": 0.141},
      {"smiles": "O=C1O[C@@H](c2ccccc2)[C@@H](c2ccccc2)N2[C@@H](c3ccccc3OCCO)[C@]3(C(=O)Nc4ccc(C#CC5=CCCCC5)cc43)[C@@H](C(=O)N3CCCCCCC3)[C@H]12", "z-score": "-13.8 (active)"},
      {"smiles": "O=C1NC(=O)C2C1C=CC(C(O)c1cccs1)N2Nc1ccc(Cl)cc1Cl", "note": "(stereo not given)", "z-score": -4.05},
      {"smiles": "COC(=O)[C@]1(CCC(=O)OC(C)(C)C)N=C(c2ccc(OCCCO)cc2)O[C@@H]1c1ccccc1CN=[N+]=[N-]", "z-score": -0.506},
      {"smiles": "COc1ccc(C(=O)Nc2ccc(CN3C(=O)[C@]4(O[C@H](CCO)[C@@H]([Si](C)(C)c5ccc(OC)cc5)[C@@H]4C)c4ccccc43)cc2)cc1", "z-score": -0.677},
      {"smiles": "CC1(C)C2C=C(C(O)C3C=CC4C(=O)NC(=O)C4N3Nc3ccc(Cl)cc3Cl)C[C@@H]1C2", "note": "(stereo not given in full)", "z-score": -4.45},
      {"smiles": "C=C(COC)C(=O)CC[C@@H](OC(C)=O)c1ccc(CO)o1", "z-score": -3.72},
      {"smiles": "COC(=O)c1c(CC[C@@H](CO)NC(=O)NCCn2cc(C3(O)CCCC3)nn2)oc(C(C)=O)c1C(=O)OC", "z-score": -1.9},
      {"smiles": "C=C(C(=O)CC[C@@H](OC(=O)c1cccnc1)c1ccccc1OCCO)C(C)C", "z-score": -3.56},
      {"smiles": "CCOC(=O)C[C@H]1[C@H](OC(=O)c2ccc(C(=O)c3ccccc3)cc2)[C@@H](NC(=O)c2ccccc2)c2cc(OCCCO)ccc2N1C(=O)c1ccc2ccccc2n1", "z-score": -3.02},
      {"smiles": "COc1cc(NN2C(C(O)c3ccco3)C=CC3C(=O)N(c4ccccc4)C(=O)C32)cc(OC)c1OC", "note": "(stereo not given)", "z-score": -3.83},
      {"smiles": "COCCCNC(=O)[C@@]1(C)c2ccccc2C(=O)N(C(C)C)[C@H]1c1ccc(CO)cc1", "z-score": -1.71},
      {"smiles": "COc1cc2c(cc1OC)CN(C(=O)[C@@H]1[C@H]3C(=O)O[C@H](c4ccccc4)[C@H](c4ccccc4)N3[C@H](c3ccc(O)cc3)[C@@]13C(=O)Nc1ccccc13)CC2", "z-score": -2.32},
      {"smiles": "O=C(NC1CC1)[C@@H]1c2ccccc2C(=O)N(Cc2ccccc2Cl)[C@H]1c1ccc(CO)cc1", "z-score": -2.23},
      {"smiles": "O=C1c2ccccc2[C@](Cc2ccccc2I)(C(=O)NCC(F)(F)F)[C@H](c2ccc(CO)cc2)N1Cc1ccccc1Cl", "z-score": -4.2},
      {"smiles": "Cc1ccc(S[C@]2(C(=O)O)CC(=O)N(C(C)C)[C@@H]2c2ccc(CO)cc2I)cc1", "z-score": -3.85},
      {"smiles": "COc1ccc(C#Cc2ccc3c(c2)[C@]2(C(=O)N3)[C@H](C(=O)NC[C@H](O)c3ccccc3)[C@H]3C(=O)O[C@H](c4ccccc4)[C@H](c4ccccc4)N3[C@@H]2c2ccc(O)cc2)cc1", "z-score": -0.752},
      {"smiles": "COC(=O)[C@@]1(Cc2ccc(F)cc2)[C@H]2c3cc(C(=O)N4CCCC4)n(Cc4ccc(S(C)(=O)=O)cc4)c3C[C@H]2CN1C(=O)c1ccccc1", "z-score": -4.4},
      {"smiles": "O=C1C2C=CC(C(O)c3cccc4ccccc34)N(Nc3ccccc3F)C2C(=O)N1c1ccccc1", "note": "(stereo not given)", "z-score": -3.52},
      {"smiles": "CCCC[C@@H]1C[C@H]1[C@@H](NC(=O)c1ccco1)c1ccccc1C(F)(F)F", "z-score": 2.24},
      {"smiles": "CC(C)NC(=O)[C@@]1(c2ccc([N+](=O)[O-])cc2)CC(=O)N(C2CCCCC2)[C@@H]1c1ccc(CO)cc1I", "z-score": -4.64},
      {"smiles": "C=CCOC(=O)[C@H]1[C@@H]2C(=O)O[C@@H](c3ccccc3)[C@@H](c3ccccc3)N2[C@@H](c2ccc(OCCOC(=O)[C@H]3C[C@H]4C(=O)N[C@@H](CCCCNC(C)=O)C(=O)N4[C@H]3c3ccc(O)cc3)cc2)[C@]12C(=O)Nc1ccc(I)cc12", "z-score": 5.87},
      {"smiles": "Cc1ccc(S[C@]2(C(=O)NC3CC3)CC(=O)N(Cc3ccccc3)[C@@H]2c2ccc(CO)cc2I)cc1", "z-score": -2.79},
      {"smiles": "CC1CC/C=C\\[C@H]2OC34C=CCN(C(C)(C)C)C(=O)[C@H]3N(CCO)C(=O)[C@@H]4C2C(=O)O1", "note": "(stereo not given in full)", "z-score": -5.01},
      {"smiles": "C=CCC(OC(C)=O)[C@@H]1[C@@H](N(Cc2ccc(-c3ccccc3)cc2)C(=O)Cc2ccc(OC)cc2)c2cc(OCCCO)ccc2N1C(=O)Cc1ccc2ccccc2c1", "note": "(stereo not given in full)", "z-score": -1.62},
      {"smiles": "COC(=O)C(CC#Cc1ccc2c(c1)[C@]1(C(=O)N2)[C@H](C(=O)Nc2nc3ccccc3s2)[C@H]2C(=O)O[C@H](c3ccccc3)[C@H](c3ccccc3)N2[C@@H]1c1ccc(O)cc1)C(=O)OC", "z-score": -0.424},
      {"smiles": "O=C1C[C@@](C(=O)NCCN2CCOCC2)(c2ccc([N+](=O)[O-])cc2)[C@@H](c2ccc(CO)cc2I)N1CC12CC3CC(CC(C3)C1)C2", "z-score": -3.99},
      {"smiles": "CCCCCN1CC=CC23O[C@@H]4C=CCCOC(=O)C4[C@H]2C(=O)N(CCCCCO)[C@@H]3C1=O", "note": "(stereo not given in full)", "z-score": -4.21},
      {"smiles": "COCCCNC(=O)[C@@H]1c2ccccc2C(=O)N(Cc2ccccc2Cl)[C@H]1c1ccc(CO)cc1", "z-score": -2.2},
      {"smiles": "C=C(CCCC)/C(=C/C[C@@H](OC(C)=O)c1ccc(OCCO)cc1)c1cnc2ccccc2c1", "z-score": -3.65},
      {"smiles": "COc1ccc(CCNC(=O)[C@@]2(Sc3ccc(C)cc3)CC(=O)N(C(C)C)[C@@H]2c2ccc(CO)cc2I)cc1", "z-score": -2.89},
      {"smiles": "CCCC[C@@H]1C[C@H]1[C@@H](NC(=O)c1cccs1)c1ccc(-c2ccccc2)cc1", "z-score": -1.5},
      {"smiles": "CN(C)CCCCCCNC(=O)[C@H]1C[C@H]2C(=O)N[C@@H](CCCCN)C(=O)N2[C@H]1c1cccc(OCCO)c1", "z-score": -2.01},
      {"smiles": "C=C(C)[C@@H]1CC=C(C(O)C2C=CC3C(=O)N(c4ccccc4)C(=O)C3N2Nc2ccccc2)CC1", "note": "(stereo not given in full)", "z-score": -2.62},
      {"smiles": "COCCOC(=O)N1C(=O)[C@@]2(c3cc(C#CCC(C(=O)OC)C(=O)OC)ccc31)[C@H](c1ccccc1OCCO)N1[C@H](c3ccccc3)[C@H](c3ccccc3)OC(=O)[C@H]1[C@@H]2C(=O)NC[C@H](O)c1ccccc1", "z-score": -1.77}
    ]}
  ]
}
